Screens deposited in PubChem BioAssay by several laboratories.
MLLE-PAM2 inh: inhibitors of PABP1 MLLE–PAM2 peptide binding, primary screen, biochemical, fluorescence polarization, FITC-PAM2, GST-MLLE | Polyadenylate-binding protein 1 (Homo sapiens), P11940 | AID 588489, 2011 | inhibition, % at 20 µM | 0.36% of 360,000 active; in the data active means inhibition above about 35%, passing the limit was not always enough
PERK inhibitor: block of dimerizer-induced PERK translation repression, primary screen, PERK inhibitor project, CHO PERK-DD cells, SEAP luminescence, HTS | Eukaryotic translation initiation factor 2-alpha kinase 3 (Homo sapiens), Q9NZJ5 | CHO PERK-DD fusion, SEAP luminescence translation reporter | inhibition, % at 5.6 µM | 0.17% of 220,000 active;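 active means inhibition above the mean inhibition of all tested compounds plus 3 SD, set separately per screening campaign, cut at about 2.9% in these data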;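 further: PERK kinase domain activated by AP20187 dimerizer at 100 nM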
PABP polyA inh: PABP poly(A) RNA binding inhibitors, primary screen, biochemical, fluorescence polarization, uHTS; inhibition, % at 35 µM; AID 2014, 2009; 1% of 290,000 active; Polyadenylate-binding protein 1 (Homo sapiens), P11940;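 further: calls also rest on retests at 20 µM and on dose response follow-up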
eIF4E 4G PPI: eIF4E–eIF4G protein interaction inhibitors, primary screen, biochemical, uHTS, TR-FRET, eIF4GI fragment; Eukaryotic translation initiation factor 4E (Mus musculus) + Eukaryotic translation …; TR-FRET eIF4E-eIF4GI(517-606) binding, 2 h; inhibition, % at 21.7 µM; 0.37% of 220,000 active; AID 782, 2007;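 active means inhibition above about 30%, limit read from the data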
eIF4H FP inh: human eIF4H binding inhibitors, primary screen, translation initiation inhibitor project, biochemical, uHTS, fluorescence polarization; Eukaryotic translation initiation factor 4H (Homo sapiens), Q15056; eIF4H fluorescence polarization binding assay; inhibition, % at 35 µM; 0.94% of 290,000 active; AID 2012, 2009;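 further: calls also rest on retests at 20 µM and on dose response follow-up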
Of the large screens only hits and unclear results are named; the others gave an inactive call; [ ] = another dose, or the depositor's remark. Hits are enriched below; roughly 1.6% of the tested compounds scored in any of these assays. Unless noted, how the calls were made is not given here.

Fc1cccc(F)c1/C=N/NC(=S)Nc1cccnc1	none
CCC1(CC)C(=O)NC(=O)NC1=S	none (no result: PERK inhibitor, PABP polyA inh, eIF4E 4G PPI, eIF4H FP inh)
COc1ccc(NC(=O)/C=C/c2cccc(Br)c2)cn1	PABP polyA inh inconclusive, eIF4H FP inh inconclusive (no result: PERK inhibitor, eIF4E 4G PPI)
CC(C)Cc1ccc(C(C)C(=O)Nc2nccs2)cc1 (stereo not drawn)	PABP polyA inh active, eIF4H FP inh 79.8
O=C(COC(=O)c1ccccc1O)Nc1ncc(Cl)cc1Cl	PABP polyA inh active
Cc1c(O)ccc2cc(S(=O)(=O)c3ccccc3)c(=O)oc12	MLLE-PAM2 inh 44 (no result: PERK inhibitor, eIF4E 4G PPI)
CCOC(=O)CC1=C(C(=O)OCC)C(c2ccc(C)o2)C(C#N)=C(N)O1 (stereo not drawn)	MLLE-PAM2 inh 50, PABP polyA inh 79, eIF4H FP inh 92
Cc1cc(C(=O)CSc2nnc(-c3ccccc3)n2C)c(C)n1C	none
COc1ccc(NCC(=O)N/N=C/C=C/c2ccccc2[N+](=O)[O-])cc1	PABP polyA inh 66
COc1ccc(S(=O)(=O)Cc2ccc(C(=O)NCCCN(C)c3ccccc3)o2)cc1	none
C=C(C)C(=O)Nc1cccc(C2=NOC3(C2)C[C@H](C(N)=O)N(C(=O)CC)C3)c1 (stereo partly drawn)	eIF4H FP inh 92 (no result: PERK inhibitor)
CCOC(=O)N1CCC(NC(=O)CS(=O)Cc2nc(-c3ccccc3C)oc2C)CC1 (stereo not drawn)	none (no result: PERK inhibitor, eIF4E 4G PPI)
CC(=O)[C@@H]1[C@@H](C(=O)c2ccc(F)cc2)[C@]2(C(=O)Nc3ccccc32)[C@H]2C=Cc3cc(F)ccc3N12	none
CCOC(=O)c1cc(-c2ccc(N3CCOCC3)cc2)nn1-c1ccccc1C(=O)O	eIF4E 4G PPI 38
COc1ccc(NC(=O)c2ccco2)cn1	MLLE-PAM2 inh 52, PABP polyA inh inconclusive, eIF4H FP inh inconclusive (no result: PERK inhibitor, eIF4E 4G PPI)
NS(=O)(=O)c1ccc(N/N=C/c2ccc(O)c(O)c2O)c([N+](=O)[O-])c1	MLLE-PAM2 inh 42, eIF4E 4G PPI 78, eIF4H FP inh 96
COc1ccccc1CNC(=O)CN(C)S(=O)(=O)c1cccc2cccnc12	eIF4E 4G PPI 96
Cc1ccc(-c2[nH]nc3c2C(C)C(C#N)=C(N)O3)cc1 (stereo not drawn)	eIF4H FP inh 9.9
CC(NC(=S)NC1CCCCC1)c1ccccc1 (stereo not drawn)	none (no result: PERK inhibitor, eIF4E 4G PPI)
COc1ccc(NC(=S)NC(NC(=O)c2cccc(Cl)c2)C(Cl)(Cl)Cl)c([N+](=O)[O-])c1 (stereo not drawn)	MLLE-PAM2 inh 38
CSc1nc(N)nc(SCC(=O)C23CC4CC(CC(C4)C2)C3)c1C#N	none
Cc1nnc(NC(=O)C2c3ccccc3Oc3ccccc32)s1	MLLE-PAM2 inh 38
COc1ccc(OC)c(-n2cnc3cc(C(=O)NCCCN4CCOCC4)ccc32)c1	none
CC(=O)Nc1ccc(S(=O)(=O)NCc2ccc3c(c2)cc(C)n3C)cc1	PABP polyA inh 60, eIF4H FP inh 55
CCOC(=O)C1CCCN(C(=O)COc2ccccc2F)C1 (stereo not drawn)	none
Cc1cc(-c2n[nH]c(=S)n2/N=C/c2ccc(C)o2)n[nH]1	none
Cc1cccc(C(=O)OC(C)CN2CCOCC2)c1 (stereo not drawn)	none
Cc1ccc(NC(=O)CN2C(=O)S/C(=C\c3cccn3-c3cccc(C(=O)O)c3)C2=O)c(C)c1	PABP polyA inh 41, eIF4H FP inh 91
Cc1c(NC(=S)NC(=O)c2cc3ccccc3o2)cccc1C(=O)O	MLLE-PAM2 inh 39.2 (no result: PERK inhibitor, eIF4E 4G PPI)
CN1CCN(C2=C(Cl)C(=O)c3ccccc3C2=O)CC1	none (no result: PERK inhibitor, PABP polyA inh, eIF4E 4G PPI, eIF4H FP inh)
S=C(NC1CCCCC1)N1CCn2cccc2C1c1ccncc1 (stereo not drawn)	PABP polyA inh active, eIF4H FP inh 70
CC1=C(C#N)C(=O)NC(=O)/C1=C\c1ccc(-c2cc(C)c(C)cc2[N+](=O)[O-])o1	PABP polyA inh inconclusive, eIF4E 4G PPI 48, eIF4H FP inh inconclusive
COc1ccc(NC(=O)c2nn(C34CC5CC(CC(C5)C3)C4)cc2[N+](=O)[O-])cc1	PABP polyA inh 57, eIF4H FP inh 12
Fc1cccc2sc(Nc3nnc(-c4ccco4)o3)nc12	PABP polyA inh active, eIF4H FP inh 61
Nc1c(C(=O)Nc2ccc(Br)cc2)sc2nc(-c3ccco3)ccc12	PABP polyA inh 50, eIF4H FP inh 81
Cc1cc(=O)oc2cc(OCC3CC(c4ccc(Br)cc4)=NO3)ccc12 (stereo not drawn)	none
Cc1ccc(S(=O)(=O)C(C#N)c2nc3ccccc3nc2N2CC(C)OC(C)C2)cc1C (stereo not drawn)	PABP polyA inh 90, eIF4H FP inh 85
COC1=C/C(=C/c2c(O)c(C#N)c3ccccn23)C=CC1=O	PABP polyA inh 39
Nc1nc(=S)c2[nH]c(=S)[nH]c2[nH]1	none (no result: PERK inhibitor, PABP polyA inh, eIF4E 4G PPI, eIF4H FP inh)
CCC1(c2ccc(Cl)cc2)NC(=S)N(c2ccc(C)c(C)c2)N1 (stereo not drawn)	none
O=C(Cc1cccs1)Nc1ccc(S(=O)(=O)Nc2ncccn2)cc1	PABP polyA inh 10.4, eIF4H FP inh 60.9
COc1ccccc1/C=c1\sc2nc(-c3ccccc3OC)nn2c1=O	none
C=CCn1c(NC(=O)c2ccco2)c(S(=O)(=O)c2ccccc2)c2nc3ccccc3nc21	PABP polyA inh 64.1, eIF4H FP inh 61.8 (no result: MLLE-PAM2 inh, PERK inhibitor, eIF4E 4G PPI)
COc1ccc(Cl)cc1NS(=O)(=O)c1cccc(C(=O)N2CC(C)OC(C)C2)c1 (stereo not drawn)	none (no result: PERK inhibitor, PABP polyA inh, eIF4E 4G PPI, eIF4H FP inh)
CCOCCCn1c(=N)c(S(=O)(=O)c2ccc(C)cc2)cc2c(=O)n3cc(C)ccc3nc21	MLLE-PAM2 inh 40, eIF4H FP inh inconclusive (no result: PERK inhibitor, eIF4E 4G PPI)
NC(CO)C(=O)NNCc1ccc(O)c(O)c1O (stereo not drawn)	MLLE-PAM2 inh 47.9, PABP polyA inh 8.4, eIF4H FP inh 97.3
O=C(CSc1ncnc2ccccc12)c1ccco1	none
NC(CSS(=O)(=O)O)=NCCC12CC3CC(CC(O)(C3)C1)C2	none
N=c1c(C(=O)NCc2ccco2)cc2c(=O)n3ccccc3nc2n1Cc1ccc(Cl)cc1	none (no result: eIF4E 4G PPI)
COc1ccc(OC)c(S(=O)(=O)N2CCCCC2C(=O)N2CCN(c3ccccn3)CC2)c1 (stereo not drawn)	MLLE-PAM2 inh 38.3
N=c1c(C(=O)NC2CCCCC2)cc2c(=O)n3ccccc3nc2n1Cc1ccco1	none (no result: PERK inhibitor, eIF4E 4G PPI)
COc1ccc(OCCCC(=O)OCC(=O)Nc2ncc(Cl)cc2Cl)cc1	MLLE-PAM2 inh 45 (no result: PERK inhibitor, PABP polyA inh, eIF4E 4G PPI, eIF4H FP inh)
Cc1cccc(NC(=O)CN2C(=O)S/C(=C\c3ccc(-c4cccc(C(=O)O)c4C)o3)C2=O)c1	eIF4H FP inh 91.5 (no result: MLLE-PAM2 inh)
CCOC(=O)C1=C(C)Nc2sc(C(=O)c3ccc(C)cc3)c(N)c2C1c1ccc(C(=O)OC)cc1 (stereo not drawn)	PABP polyA inh active
Cc1ccc(C(=O)Oc2coc(CSc3nnc(NC(=O)c4cccs4)s3)cc2=O)cc1	PABP polyA inh 2.5, eIF4H FP inh 90
O=C(Nc1cccc([N+](=O)[O-])c1)c1ccc(-c2ccccc2)cc1	none
O=[N+]([O-])c1cnc2ccccc2c1	none
CC(=O)Nc1ccc(S(=O)(=O)/N=C2/NC(=O)/C(=C\c3ccco3)S2)cc1	PABP polyA inh 73.9, eIF4H FP inh 88.3
COc1ccccc1C1CC(c2cccs2)=Nc2ccccc2S1 (stereo not drawn)	MLLE-PAM2 inh 46
Clc1ccc(-c2cnc3n2CCC3)cc1	none
